Experimental findings from PubChem BioAssay (NCI) are described below.

Compounds without any hit were thinned out: in the full panel of roughly 83,000, 20% have a hit.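 The endpoint reported here, percent growth, reads 100 for growth as untreated, 0 for no net growth and -100 for all cells dead.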 Unmarked numbers belong to inactive results. Calls of active or inactive are those of the source. How the source made its calls: active means growth percent below 10; inactive means the rest.

Test systems include HCT-15 colon; HT29 colon; SNB-75 CNS; SNB-19 CNS; U251 CNS; PC-3 prostate; SK-MEL-5 melanoma; UACC-62 melanoma; LOX IMVI melanoma; SK-MEL-28 melanoma.
What all share (assay): NCI-60 one-dose screen, 48 h (100 = growth as untreated, 0 = no growth, -100 = all killed)
Common to all, as to settings: 10 µM unless noted

With `CCOC(=O)n1cnc2c(Cl)ncnc21`, the growth was 112% in the assay with HCT-15 colon; 106% in the assay on HT29 colon; 93.9% in the assay on SNB-75 CNS; 86.4% in the assay on SNB-19 CNS; 101% in the assay on U251 CNS; 113% in the assay with PC-3 prostate. Also, the growth was 95.8% with SK-MEL-5 melanoma, 104% with UACC-62 melanoma, 88.6% with LOX IMVI melanoma and 121% in the assay with SK-MEL-28 melanoma.
Turning to `Cc1ccn2cc(Cc3cc(=O)oc4c3ccc3ccccc34)c(=O)nc2c1`, the growth was 97.4% in the assay on HCT-15 colon; 87.8% with HT29 colon; 81.4% with SNB-75 CNS; 103% in the assay on SNB-19 CNS; 102% in the assay on U251 CNS; 104% with PC-3 prostate. In addition, the growth was 100% in the assay on SK-MEL-5 melanoma, 96.6% in the assay with UACC-62 melanoma, 98.6% in the assay on LOX IMVI melanoma and 100% in the assay with SK-MEL-28 melanoma.
`COc1ccc2c(c1)nnc1c3cccnc3[nH]c21`: the growth in the assay with HCT-15 colon is 12.2%; in the assay on HT29 colon it was -27.1% (active); in the assay with SNB-75 CNS, -14.2% (active); with SNB-19 CNS, 11.5%; in the assay with U251 CNS it was -4.49% (active); in the assay with PC-3 prostate, 29.3%. Moreover, the growth was 46.2% in the assay with SK-MEL-5 melanoma, -0.424% (active) in the assay with UACC-62 melanoma, -30.8% (active) in the assay on LOX IMVI melanoma and 31.9% in the assay on SK-MEL-28 melanoma.
For `C=C1c2c(Cl)ccc(O)c2C(O)=C2C(=O)[C@]3(O)C(O)=C(C(N)=O)C(=O)[C@@H](N(C)C)[C@@H]3[C@@H](O)[C@H]12`, the growth in the assay on HCT-15 colon was 13.7%; in the assay with HT29 colon, 10.9%; in the assay on SNB-75 CNS, 0.44% (active); with SNB-19 CNS, 20.9%; in the assay on U251 CNS, 4.36% (active); with PC-3 prostate, -8.47% (active). For the same compound, the growth is 20.4% with SK-MEL-5 melanoma, 7.11% (active) with UACC-62 melanoma, 0.768% (active) in the assay on LOX IMVI melanoma and 25.8% in the assay on SK-MEL-28 melanoma.
`O=C(Nc1ccc(Cl)c(Cl)c1)Nc1ccc(Cl)c([N+](=O)[O-])c1`: the growth with HCT-15 colon is 5.16% (active); with HT29 colon it was 2.02% (active); in the assay on SNB-75 CNS it was 16.2%; in the assay with SNB-19 CNS, 15.1%; with U251 CNS, 6.28% (active); with PC-3 prostate, -0.546% (active). For the same compound, the growth in the assay on SK-MEL-5 melanoma was -90.2% (active); with UACC-62 melanoma, 9.51% (active); with LOX IMVI melanoma, -19% (active); in the assay with SK-MEL-28 melanoma it was 12.8%.
Consider `NN=C(c1ccc(Cl)cc1)c1ccc(Cl)cc1`, for which the growth in the assay with HCT-15 colon was 90.4%; with HT29 colon, 96.7%; in the assay on SNB-75 CNS, 96.3%; in the assay with SNB-19 CNS, 98.9%; in the assay on U251 CNS it was 102%; in the assay on PC-3 prostate, 101%. Moreover, the growth in the assay on SK-MEL-5 melanoma is 107%; in the assay with UACC-62 melanoma, 100%; in the assay on LOX IMVI melanoma, 77.1%; in the assay with SK-MEL-28 melanoma, 117%.
On to `COc1ccc(-c2nn(-c3ccc(NC(=O)Nc4ccc(Cl)c(C(F)(F)F)c4)cc3)cc2-c2ccncc2)cc1Cl`, for which the growth is 4.89% (active) with HCT-15 colon; 1.91% (active) in the assay with HT29 colon; 32.8% in the assay with SNB-75 CNS; 30.1% in the assay on SNB-19 CNS; -7.17% (active) in the assay on U251 CNS; 4.33% (active) with PC-3 prostate. Also, the growth in the assay with SK-MEL-5 melanoma is -86.8% (active); with UACC-62 melanoma, 0.79% (active); with LOX IMVI melanoma it was 2.18% (active); in the assay on SK-MEL-28 melanoma, 12.2%.
As to `CCOC(=O)C1CSC(C)(C(=O)OCC)N1` (stereo not given), the growth was 101% in the assay with HCT-15 colon; 87.9% in the assay on HT29 colon; 100% with SNB-75 CNS; 107% in the assay on SNB-19 CNS; 106% with U251 CNS; 95.1% in the assay on PC-3 prostate. Moreover, the growth is 101% in the assay on SK-MEL-5 melanoma, 105% with UACC-62 melanoma, 98.2% with LOX IMVI melanoma and 107% in the assay on SK-MEL-28 melanoma.
Turning to `CCn1cc(C(=O)O)c(=O)c2cc(F)c(N3CCN(CC(=O)Nc4ccc(C(C)=O)cc4)CC3)cc21`, the growth is 104% in the assay on HCT-15 colon; 100% in the assay on HT29 colon; 87.3% in the assay on SNB-75 CNS; 99% in the assay with SNB-19 CNS; 99.6% in the assay with U251 CNS; 96.4% with PC-3 prostate. In addition, the growth with SK-MEL-5 melanoma is 100%; with UACC-62 melanoma, 95.9%; in the assay with LOX IMVI melanoma it was 96.1%; in the assay with SK-MEL-28 melanoma it was 105%.
Regarding `CCCN1C(=O)CSC1=Nc1ccc2cc3ccc(N=C4SCC(=O)N4CCC)cc3nc2c1`, the growth is 24.4% in the assay on HCT-15 colon; 4.45% (active) with HT29 colon; 29.6% in the assay with SNB-75 CNS; 55.4% in the assay on SNB-19 CNS; 36.9% in the assay on U251 CNS; 16.7% in the assay with PC-3 prostate. Besides, the growth with SK-MEL-5 melanoma is -17.7% (active); in the assay with UACC-62 melanoma, 36.9%; with LOX IMVI melanoma it was 11.4%; with SK-MEL-28 melanoma, 86.5%.
For the compound `C=C1C(=O)O[C@H]2[C@H]1CC/C(C(=O)Nc1ccc(OC)c(C(N)=O)c1O)=C\CC[C@@]1(C)O[C@@H]21`, the growth with HCT-15 colon was 45.8%; in the assay on HT29 colon, 36%; in the assay with SNB-75 CNS it was 88.5%; with SNB-19 CNS, 90.4%; with U251 CNS it was 82.2%; with PC-3 prostate it was 95.3%. Besides, the growth in the assay on SK-MEL-5 melanoma is 86.7%; in the assay with UACC-62 melanoma, 67.5%; in the assay on LOX IMVI melanoma, 77.1%; in the assay on SK-MEL-28 melanoma it was 52.9%.
Regarding `COc1ccc(C(=O)Cn2cnc3c(Nc4cc(C(=O)Nc5ccc(N6CCN(CCO)CC6)cc5)ccc4C)ncnc32)cc1`, the growth with HCT-15 colon was 102%; in the assay with HT29 colon, 101%; in the assay on SNB-75 CNS it was 79.4%; in the assay with SNB-19 CNS it was 108%; in the assay with U251 CNS, 105%; with PC-3 prostate it was 105%. The growth with SK-MEL-5 melanoma was 102%; with UACC-62 melanoma it was 104%; in the assay on LOX IMVI melanoma, 94.2%; with SK-MEL-28 melanoma, 105%.
For `CC1=C[S+](c2ccccc2)c2cccc3cc4ccccc4c1c23` (stereo not given), the growth is 7.56% (active) with HCT-15 colon; 0.469% (active) in the assay with HT29 colon; -91.1% (active) in the assay with SNB-75 CNS; -93.6% (active) in the assay with SNB-19 CNS; -81% (active) in the assay with U251 CNS; 1.38% (active) in the assay on PC-3 prostate. Also, the growth is -86.7% (active) with SK-MEL-5 melanoma, -85.2% (active) in the assay with UACC-62 melanoma, 8.36% (active) in the assay with LOX IMVI melanoma and 11.5% in the assay with SK-MEL-28 melanoma.
On to `COc1ccccc1C(OC(C)=O)OC(C)=O`, for which the growth with HCT-15 colon was 103%; in the assay on HT29 colon, 88.5%; in the assay on SNB-75 CNS, 96.4%; in the assay on SNB-19 CNS it was 113%; with U251 CNS, 97.3%; in the assay on PC-3 prostate it was 102%. In addition, the growth is 101% with SK-MEL-5 melanoma, 102% in the assay on UACC-62 melanoma, 92.9% with LOX IMVI melanoma and 109% in the assay with SK-MEL-28 melanoma.
With `CN1CCN(C(=O)/C=C/c2ccc([N+](=O)[O-])o2)CC1`, the growth with HCT-15 colon was 63.8%; with HT29 colon it was 81.8%; in the assay with SNB-75 CNS, 95.2%; with SNB-19 CNS it was 98%; with U251 CNS, 90%; in the assay on PC-3 prostate, 95.7%. Also, the growth with SK-MEL-5 melanoma was 90.1%; in the assay on UACC-62 melanoma it was 69.9%; in the assay with LOX IMVI melanoma it was 66.7%; with SK-MEL-28 melanoma, 35.8%.
